# Source: PubChem BioAssay
# Compounds with a hit are over-represented: about 4.6% of the library has one in this group of screens.
# Marburg entry inh = Marburg virus entry inhibition. Marburg virus pseudotyped entry inhibition, cell reporter. Potency, µM (top dose mostly 37.8 µM), without a hit: at the highest dose activity change, negative = inhibition, actives largely listed as inhibitors. hit rate 1.8% among 300,000. AID 540276; calls by dose curve; tested in HEK293 cells
# VACV mCherry inh = inhibitors of vaccinia virus infection (mCherry reporter signal); hit rate 0.63% among 310,000; AID 720579; Vaccinia virus mCherry reporter infection, fluorescence; Potency, µM (doses to about 36.5 µM), for the others: top-dose activity change, negative = inhibition, usual class: inhibitors; calls by dose curve; tested in A549 cells; note: nearly all actives have a fitted effect of over 35% in size
# Lassa entry inh = blocks Lassa virus binding to or entry into cells. Lassa virus pseudotype entry inhibition, cell reporter. Potency, µM (highest dose often 37.9 µM), without a hit: at the top dose activity change, negative = inhibition, usual class: inhibitors. hit rate 1.2% among 300,000; calls by dose curve; tested in HEK293 cells; note: nearly all actives have a fitted effect of over 50% in size
# Vaccinia Venus = vaccinia inhibition (Venus reporter); hit rate 0.46% among 330,000; AID 720580; Potency, µM (series often up to 36.5 µM), for inactives: at the top dose activity change, negative = inhibition, usual class: inhibitors; Vaccinia virus Venus reporter expression, fluorescence; calls by dose curve; tested in A549 cells; note: nearly all actives have a fitted effect of over 30% in size
# HCV inhibitor = inhibitors of hepatitis C virus infection; Huh7.5.1 HCVcc-Cre infection, luciferase reporter, 44 h; Potency, µM (doses to about 41.8 µM), for inactives: at the top dose activity change, negative = inhibition, most hits filed as inhibitors; hit rate 3.4% among 340,000; AID 651820; active = well fitted inhibition curve with a large enough effect; inconclusive = small, poorly fitted or top-dose-only effect, or another doubt; inactive = no such curve, though single readings can be large or run the other way
#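 Infectious HCV cell culture screen: compound-treated cells (1,000/well, pre-plated 4 h) are infected with HCVcc-Cre at roughly 0.5 moi and grown 44 h. Infection is quantified by luciferase signal after 15 min substrate incubation at room temperature.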
# An asterisk follows results filed as active; i = inactive; ? = inconclusive; . = no result shown; [ ] = another dose, or the depositor's remark. % is set by controls: 0 for no effect and ±100 for the full control effect; potency is the fitted concentration of half-maximal effect.
SMILES,Marburg entry inh,VACV mCherry inh,Lassa entry inh,Vaccinia Venus,HCV inhibitor
Cc1ccc(C(=O)NNC(=O)CCCN2C(=O)/C(=C/c3ccccc3Cl)SC2=S)cc1,11µM*,i,?,-4%,11%
Cc1cc(C)c2nc(N3CCCC(C(=O)NCCCN4CCOCC4)C3)sc2c1 (centres undefined),?,?,?,-28%,?
COC(=O)c1ccc(OCC2c3cc(OC)c(OC)cc3CCN2C(=O)c2ccco2)cc1 (centres undefined),?,.,4.1µM*,.,?
COc1ccc(Nc2ncc3c(n2)CC(c2ccccc2)CC3=O)cc1 (centres undefined),3%,.,0.92µM*,.,?
CC(C(=O)NC1CCCCCC1)N(c1ccccc1)S(C)(=O)=O (centres undefined),8.2µM*,-12%,-2%,0%,0%
Oc1ccccc1C=NN=C1c2ccccc2-c2ccccc21,8%,i,?,-5%,8.9µM*
COc1ccc(OCC(O)Cn2c(=N)n(Cc3ccccc3)c3ccccc32)cc1 (centres undefined),4.1µM*,.,?,.,10µM*
Cc1ccc(CNC(=O)c2nn(C)c3c2CS(=O)(=O)c2ccccc2-3)cc1,.,-3%,7%[46.1 µM],-7%[7.34 µM],-25%
CCOc1ccc(-c2nc(-c3cccnc3)no2)cc1,5.6µM*,-13%,10µM*,-6%,-8%
O=C(Oc1ccc(F)cc1)c1nc(SCc2ccc(F)cc2)ncc1Cl,-8%[46.1 µM],-7%,-7%[46.1 µM],-17%,.
COc1cccc(N2CCN(C(=O)C3CCCN(S(=O)(=O)c4ccc(Br)s4)C3)CC2)c1 (centres undefined),?,-27%,?,-16%,.
CNC(=O)c1ccc2nc(-c3ccco3)c(-c3ccco3)nc2c1,.,-10%,.,12%,.
O=c1[nH]c(SCc2nc3c(cnn3-c3ccccc3)c(=O)[nH]2)nc2ccccc12,1µM*,.,0.71µM*,-2%,?
CN(C)c1ccc(N=Cc2ccnc3ccccc23)cc1,.,-14%,.,15%,.
Cc1cnc2ccc(I)cc2c1/C=C/c1ccc(N(C)C)cc1,.,-25%,.,-19%,.
CC1CC(C)CN(CCCSc2ccccc2)C1 (centres undefined),2.9µM*,-23%,?,-15%,-14%
COc1ccc(Nc2ncnc3c2c(C)c(C)n3CCCN(C)C)cc1,?,-27%,1%[46.1 µM],-7%,-30%
CCOc1cc(CN2CCN(c3cccc(C(F)(F)F)c3)CC2)ccc1O,16µM*,.,-5%,.,-10%
CC/C(=N/Nc1ccccc1Cl)c1cnnc(-c2ccccc2)n1,1%,.,-7%,.,?
Cc1cc(/C=C2/NC(=O)NC2=O)c(C)n1-c1sc2c(c1C#N)CCCC2,?,?,4.5µM*,-20%,-29%
Cc1ccc(C[n+]2ccccc2)cc1,.,i,.,-26%,4.5µM*
C/C(=N\NC(=S)NCc1ccccc1)c1ccc(Cl)s1,?,-19%,-29%,-19%,11µM*
Cc1ccccc1-c1ccc(C(=O)NCc2ccccc2)o1,11%,-16%,?,?,-4%[8.37 µM]
C#CCOCCOCCOCCNc1nc(N2CCN(C(=O)CCCCCCCCCCNC(=O)[C@H](CCCCN)n3cc(CCO)nn3)CC2)nc(N2CCN(C(=O)CCCCCCCCCCNC(=O)[C@@H]([C@H](C)O)n3cc(C)nn3)CC2)n1,.,-1%,.,-23%,-13%
COCC(=O)Nc1sc2c(c1C(=O)OC)CCCC2,3%,.,5%,.,7.1µM*
SMILES,Marburg entry inh,VACV mCherry inh,Lassa entry inh,Vaccinia Venus,HCV inhibitor
COc1cc2nc(N(C)C)c(CNCCc3c[nH]c4ccccc34)cc2c(OC)c1OC,.,-10%,.,2%,.
C[N+](C)(C)CC(O)CC(=O)[O-] (centres undefined),.,-14%,.,-8%,.
COCC(C)n1c(C)cc(C(=O)CSc2nc(C)c(C)c(C)n2)c1C (centres undefined),-4%,.,.,.,10µM*
Cc1ccc(NC(=O)c2cc(Cl)ccc2[N+](=O)[O-])cc1C,0%,?,-2%,9%,?
O=C(CSc1nnc(-c2ccco2)c(-c2ccco2)n1)c1ccccc1,1%[46.1 µM],-27%,16%,0%,2.8µM*
O=S(=O)(Nc1ccc(-c2csc(-c3ccccc3)n2)cc1)c1ccc(F)cc1,-25%,-21%,-13%,-26%,?
CCOc1ccccc1Nc1nc(-c2cccnc2)cs1,-5%,-14%,9%,-27%,10µM*
Nc1nc(CSc2nnnn2-c2ccccc2)nc(N2CCCc3ccccc32)n1,?,?,?,-28%,11µM*
Cc1onc(-c2ccccc2)c1-c1nnc(COC(=O)c2ccc(F)cc2)o1,.,i,.,-13%,.
CCN(CC)S(=O)(=O)c1ccc(NC(=O)c2ccc(OCC3CCCO3)cc2)cc1 (centres undefined),.,.,.,.,6.3µM*
Cc1ccc2nc(C3CCCN(C(=S)Nc4cccc(C)c4C)C3)[nH]c2c1 (centres undefined),?,?,?,?,1.8µM*
O=C(Nc1cc(-c2ccccc2)nn1C1CCCCC1)c1ccc(Cl)cc1,.,i,.,-9%,2.5µM*
N#CC(c1ccccc1)c1ccc2c(C(F)(F)F)cc(C(F)(F)F)nc2n1 (centres undefined),7.1µM*,-13%[1.46 µM],11µM*,1%,-19%
CCOc1cc(/C=N/NC(=O)COc2ccc(Cl)cc2)ccc1OS(=O)(=O)c1ccccc1,6.5µM*,?,?,?,5µM*
COc1ccc(C2c3c(-c4ccccc4O)n[nH]c3C(=O)N2CCc2ccccc2)cc1 (centres undefined),?,-3%[7.34 µM],?,-7%[7.34 µM],.
COc1cc(NC(=O)c2ccc(S(=O)(=O)N(C)c3ccccc3)cc2)cc(OC)c1,.,-4%,.,-17%,11µM*
COc1ccc(C(=O)c2cc(C(C)=O)c(Nc3ccccc3)s2)cc1,?,-9%,9%,?,3.2µM*
COc1ccc(CNC(=O)CCc2c(C)nn(-c3ccc(N4CCOCC4)nn3)c2C)cc1,.,1%,4%[46.1 µM],-1%,.
COC(=O)[C@H](Cc1ccccc1)NC(=O)[C@@H](N)CC(=O)O,.,-7%,.,-19%,0.56µM*
COc1ccccc1C(=O)NC(=O)Nc1c(C)cc(C)cc1C,.,.,.,.,13µM*
Cc1nc2nc(-c3ccccc3)cn2nc1C,?,-12%,12µM*,-19%,14%
Cc1c(C(=O)Nc2ccccc2)cnn1-c1ccccc1,?,-22%,?,-11%,-3%
O=C1C=CC2C3C(=O)N(c4ccccc4)C(=O)C3C1N2Cc1ccccc1 (centres undefined),?,28µM*,25µM*,?,?
Cc1ccc2nc(-c3ccccn3)c(Nc3ccccc3C)n2c1,9%[46.1 µM],6.3µM*,?,?,5µM*
COc1ccc(Br)cc1CNC(=O)c1ccc2c(c1)nc1n2CCCCC1,.,-20%,?,-9%,.
SMILES,Marburg entry inh,VACV mCherry inh,Lassa entry inh,Vaccinia Venus,HCV inhibitor
CCOCCCn1c(=N)c(C(=O)NCC2CCCO2)cc2c(=O)n3cccc(C)c3nc21 (centres undefined),?,11%,7%[46.1 µM],10%,.
CCOC(=O)c1c(C)[nH]c(C(=O)N/N=C\c2ccccc2O)c1C,?,?,8.9µM*,?,?
Cc1ccc(-c2nc3ccccc3o2)cc1NC(=O)C(C)Oc1ccccc1 (centres undefined),.,4%,.,-20%,.
O=C(Nc1cccnc1)Nc1cc(Cl)cc(Cl)c1,-15%,-27%,1%,?,?
NC(=O)[C@@H]1CCCN1C(=O)c1cc(NC(=O)c2ccccc2)cc2ncn(C3CCCC3)c12,.,i,.,-14%,.
CC(C)Oc1cccc(C(=O)Nc2ccc(Br)cc2F)c1,?,-29%,2µM*,?,?
